ELG1 DNA repair – qHTS screen for small molecules that inhibit ELG1-dependent DNA repair in human embryonic kidney (HEK293T) cells expressing luciferase-tagged ELG1; HEK293T ELG1-luciferase reporter, luminescence, 16 h; DNA damage induced by 5-fluorouridine; Potency, µM (top dose mostly 46.1 µM), usual class: inhibitors; hit rate 2.3% among 330,000; AID 504467, 2011; note: nearly all actives have a fitted effect of over 55% in size
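DMSO vehicle served as the neutral condition. Each well held 2,000 cells given 5-fluorouridine plus compound; after 16 hr at 37 °C/5% CO2, ONE-Glo was added and luciferase measured 30 min later.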
DT40 TDP1 no CPT – qHTS for Inhibitors of human tyrosyl-DNA phosphodiesterase 1 (TDP1): qHTS in cells in absence of CPT | DT40 Tdp1-/- hTDP1 cells, no CPT, ATP luminescence, 48 h | Potency, µM (titrated, usually from 46.2 µM), hits mostly inhibitors | hit rate 15% among 420,000; note: nearly all actives have a fitted effect of over 55% in size
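Stably hTDP1-transfected Tdp1-null chicken DT40 cells were treated with library compounds minus camptothecin and grown for at least 48 hr at 37 °C, after which cellular ATP was quantified by luminescence.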
TDP1 inh – qHTS Assay for Inhibitors of Tyrosyl-DNA Phosphodiesterase (TDP1) | AID 485290, 2010 | hit rate 0.28% among 350,000 | Tyrosyl-DNA phosphodiesterase 1 (Homo sapiens), Q9NUW8 | recombinant TDP1, AlphaScreen DNA substrate cleavage | Potency, µM (doses to about 130 µM), hits mostly inhibitors; note: nearly all actives have a fitted effect of over 40% in size
Target sequence (Q9NUW8 whole entry, looked up): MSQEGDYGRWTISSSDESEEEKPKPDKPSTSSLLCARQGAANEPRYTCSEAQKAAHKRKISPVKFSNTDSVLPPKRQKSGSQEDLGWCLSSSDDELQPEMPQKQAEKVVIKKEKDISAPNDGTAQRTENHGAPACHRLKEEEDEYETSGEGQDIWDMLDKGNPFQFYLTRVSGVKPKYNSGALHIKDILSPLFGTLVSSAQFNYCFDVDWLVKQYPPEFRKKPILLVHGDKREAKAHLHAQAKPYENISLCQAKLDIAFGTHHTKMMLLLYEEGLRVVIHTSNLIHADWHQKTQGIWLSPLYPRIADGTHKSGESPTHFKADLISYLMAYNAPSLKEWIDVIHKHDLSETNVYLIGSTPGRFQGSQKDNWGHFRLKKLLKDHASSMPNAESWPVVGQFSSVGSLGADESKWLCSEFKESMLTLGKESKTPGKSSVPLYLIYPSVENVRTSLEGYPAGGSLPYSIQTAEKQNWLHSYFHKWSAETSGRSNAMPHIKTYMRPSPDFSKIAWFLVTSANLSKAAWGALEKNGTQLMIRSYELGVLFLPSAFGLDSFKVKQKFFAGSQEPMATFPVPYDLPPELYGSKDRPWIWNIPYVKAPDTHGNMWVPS
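Recombinant E. coli-expressed Tdp1 (1 nM) preincubated with compound 15 min at RT, then 5'-biotin/3'-phosphotyrosine-FITC DNA substrate (15 nM) added for 5 min. AlphaScreen beads (10 ug/ml) added, 10 min RT; tyrosine-FITC cleavage read as signal loss.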
IL-1B inflam inh – qHTS for Inhibitors of Inflammasome Signaling: IL-1-beta AlphaLISA Primary Screen. activity change, % at 57.5 µM. THP-1 LPS/ATP IL-1B secretion, AlphaLISA, 16 h; stronger effect = lower value. AID 743279, 2014. hit rate 4.7% among 360,000; in the data active = activity change below about -50%; inconclusive = mostly about -30% to -49%
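THP-1 cells pretreated 1 hr with compounds (up to 57.5 uM final), then stimulated with LPS (250 ng/mL final) plus ATP (1.25 mM final); secreted IL-1B measured by AlphaLISA after 16 hr, decreased signal indicating inhibition.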
Giardia kill – Small Molecules that selectively kill Giardia lamblia: qHTS; Giardia lamblia trophozoite viability; activity change, % at 7.66 µM, hits read low; hit rate 0.15% among 340,000; in the data active = activity change below about -80%; inconclusive = between about -30% and that limit;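 note: parasites exposed to compound for two days anaerobically before the ATP read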
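Media and compound were dispensed first, then trophozoites at 100 cells/well; plates sat 48 hrs at 37 deg C without oxygen before ATP luminescence reagent was added and read after 15-30 min at room temperature.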
TDP1 cell CPT – qHTS for Inhibitors of human tyrosyl-DNA phosphodiesterase 1 (TDP1): qHTS in cells in presence of CPT; chicken DT40 Tdp1-/-;hTDP1 cells + 20 nM CPT, ATP luminescence, 48 h; AID 686979, 2013; Potency, µM (top dose mostly 46.2 µM), usual class: inhibitors; hit rate 12% among 420,000; note: nearly all actives have a fitted effect of over 55% in size
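Cell growth measured by CellTiter-Glo luminescence after a minimum 48 h, 37 C compound exposure with 20 nM CPT in Tdp1-knockout DT40 cells stably expressing hTDP1, seeded 400/well; qHTS titration format.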
Of the large screens only hits and unclear results are named; the others gave an inactive call. In the library only some 19% were active in any assay of this set; here they are far more common. Unless noted, calls come from the whole dose curve; as a rule, active = well fitted curve in the direction sought with a large enough effect; inconclusive = small, poorly fitted or top-dose-only effect, or another doubt; inactive = no such curve, though single readings can be large; an effect the other way counts as inactive or inconclusive.

CSc1ccccc1NC(=O)CN(C)CC(=O)Nc1ccc(Cl)cc1F	ELG1 DNA repair inconclusive, DT40 TDP1 no CPT inconclusive, TDP1 cell CPT 23µM
CCC(Sc1ccc2nnc(-c3ccc(F)cc3)n2n1)C(=O)O (stereo not given)	DT40 TDP1 no CPT inconclusive
CC(=O)Nc1ccc(N(CC(O)Cn2c3ccccc3c3ccccc32)S(=O)(=O)c2ccc(C)cc2)cc1 (stereo not given)	ELG1 DNA repair inconclusive, DT40 TDP1 no CPT inconclusive, IL-1B inflam inh -55, TDP1 cell CPT inconclusive
CC(C)c1ccc(/C=C(/C#N)c2nnc(NC(=O)c3ccccc3)s2)cc1	DT40 TDP1 no CPT inconclusive
CC(=O)NCCn1c(SCc2ccccc2F)nc2ccccc2c1=O	ELG1 DNA repair inconclusive, DT40 TDP1 no CPT 21µM, TDP1 cell CPT 16µM
CC(OC(=O)c1cc(-c2cccnc2)nc2ccccc12)C(=O)Nc1ccc2ccccc2c1 (stereo not given)	ELG1 DNA repair 18µM, DT40 TDP1 no CPT 18µM, TDP1 cell CPT inconclusive
CCOC(=O)c1nc(N)c(C(=O)OCC)[nH]1	DT40 TDP1 no CPT 29µM, TDP1 cell CPT inconclusive
CN(CC(=O)Nc1ccccc1Cl)C(=O)COC(=O)c1ccc(-c2ccc(O)cc2)cc1	ELG1 DNA repair inconclusive
CCOc1ccc(S(=O)(=O)N(C)c2ccc(OCC(=O)NCC3CCCO3)cc2)cc1 (stereo not given)	none
CNS(=O)(=O)c1ccc(Cl)nc1	none
N#Cc1c(NC(=O)c2cc(-n3cnnc3)ccc2Cl)sc2c1CCCC2	DT40 TDP1 no CPT 13µM, TDP1 cell CPT 21µM
CC(C)C[C@H]1CNC(=O)C(=O)N1C[C@@H]1CCCN1C[C@H](Cc1ccccc1)N1C[C@H](Cc2ccccc2)N(CC2CCCCC2)C(=O)C1=O	TDP1 cell CPT inconclusive (no result: ELG1 DNA repair, TDP1 inh, Giardia kill)
COc1cc(OC)cc(C(=O)NCC(=O)N2CCN(S(=O)(=O)c3ccccc3F)CC2)c1	none
COc1ccc(-c2cn3cccnc3n2)cc1NC(=O)c1cc(OC)c(OC)c(OC)c1	ELG1 DNA repair 8.2µM, DT40 TDP1 no CPT inconclusive
COc1ccc(Oc2nc3c(c(=O)n(C)c(=O)n3C)n2Cc2ccccc2Cl)cc1	DT40 TDP1 no CPT 13µM, TDP1 cell CPT inconclusive (no result: ELG1 DNA repair, IL-1B inflam inh, Giardia kill)
CCc1nn(CC(=O)Nc2c(C)cc(C)cc2C)c(=O)c2cc3sccc3n12	none (no result: ELG1 DNA repair, IL-1B inflam inh, Giardia kill)
COc1ccc(-c2cc(C(F)F)n3ncc(C(=O)N4CCN(C)CC4)c3n2)cc1	ELG1 DNA repair 7.3µM, IL-1B inflam inh inconclusive
CC(=O)Oc1ccc2c(=O)c(/C=N/c3cc(=O)[nH]c(=S)[nH]3)coc2c1	TDP1 inh 79.4µM
CCC(Sc1nnc(C)n2c1cc1sccc12)C(=O)Nc1ccccc1F (stereo not given)	DT40 TDP1 no CPT 21µM, TDP1 cell CPT inconclusive (no result: ELG1 DNA repair, IL-1B inflam inh, Giardia kill)
O=[N+]([O-])c1ccc(Nc2ccc(Cl)cc2)nc1	IL-1B inflam inh -57
CSc1ccc(CNC(=O)C2CCN(c3nnc(-n4cccc4CNc4ccc(C)cc4)s3)CC2)cc1	DT40 TDP1 no CPT 16µM, TDP1 cell CPT inconclusive (no result: ELG1 DNA repair, IL-1B inflam inh, Giardia kill)
Cc1ccc(S(=O)(=O)N(CC(=O)N=Nc2c(O)[nH]c3ccccc23)c2cccc(C)c2)cc1	ELG1 DNA repair 21µM, DT40 TDP1 no CPT 21µM, TDP1 cell CPT inconclusive
CCOC(=O)CCc1c(C)nc2c(c(C)nn2-c2ccccc2)c1C	TDP1 cell CPT inconclusive (no result: TDP1 inh)
Cc1c(S(=O)(=O)N(C)C2CCCCC2)c(=O)n(C)c(=O)n1C	none (no result: TDP1 inh)
CCC1CCCCN1S(=O)(=O)c1ccc(C(=O)Nc2nnc(C3CC3)o2)cc1 (stereo not given)	ELG1 DNA repair inconclusive, DT40 TDP1 no CPT inconclusive, TDP1 cell CPT inconclusive
CC1C(=O)N(Cc2ccccc2F)c2ccccc2N1C(=O)c1c(F)cccc1F (stereo not given)	ELG1 DNA repair inconclusive, DT40 TDP1 no CPT 18.4µM, IL-1B inflam inh inconclusive, TDP1 cell CPT 18.4µM (no result: TDP1 inh)
CCOC(=O)N1CCC(NC(=O)c2ccc3c(c2)sc2nc(-c4cccc(OC)c4)cn23)CC1	ELG1 DNA repair 2.91µM (no result: DT40 TDP1 no CPT, IL-1B inflam inh, Giardia kill, TDP1 cell CPT)

Screens from PubChem BioAssay.
